Screens (PubChem BioAssay)
A selection: hits, their analogues and other compounds. The true share with any hit is near 8.6%.
MARV entry inh = blocks Marburg virus binding or cell entry. Marburg virus pseudotype entry/binding inhibition, cell-based. Potency, µM (titrated, usually from 49.2 µM), actives largely listed as inhibitors. hit rate 6.5% among 18,000
LASV entry inh = inhibitors of Lassa virus binding or entry into cells. Lassa virus pseudotyped entry inhibition, cell-based qHTS. hit rate 4.1% among 18,000. Potency, µM (top dose mostly 49.2 µM), most hits filed as inhibitors
Numbers stand for hits; n = inactive; u = inconclusive; x = not tested or not shown; ! = a repeat was not active; [ ] = remark or other dose. The call rests on the fitted dose curve; tested in HEK293 cells.

SMILES | MARV entry inh | LASV entry inh
COc1ccc(CC2NC[C@H](O)[C@H]2OC(C)=O)cc1 (stereo partly specified) | 0.316µM | 0.316µM
COc1cc(OC)c2c(=O)c(-c3ccccc3)c(C)oc2c1OC | n | n
CCO[C@H](c1cc(OC)cc([N+](=O)[O-])c1OC)[C@H](C)[C@@H](OC)[C@H](C)C=CCC(=O)OC | n[8.59 µM] | n[8.59 µM]
COc1ccc2[nH]c3c(c2c1)CCN=C3C | u | n
CC(C)C[C@H]1C(=O)N2CCC[C@H]2[C@]2(O)O[C@](NC(=O)[C@@H]3C=C4c5cccc6[nH]c(Br)c(c56)C[C@H]4N(C)C3)(C(C)C)C(=O)N12 | u | 25µM!
COc1ccc(NC(=O)OCCN2CCN(Cc3ccccc3)CCC2=O)cc1 | n | n
CN(C)C(=O)c1ccc(-c2nc(Nc3ccc(F)cc3)c3ccccc3n2)cc1 | n | n
COc1cc(=O)n2c(c1C(=O)NCc1ccco1)CCN(C(=O)c1c(F)ccc(F)c1F)CC2 | n | n
S=C=Nc1cccc(C2(N3CCCCC3)CCCCC2)c1 | u | 14µM
COc1ccc2c(c1)OCc1c-2oc2cc(OC)ccc12 | n | n
Nc1nc(=S)c2ncn([C@H]3O[C@@H](CO)[C@@H](O)[C@@H]3O)c2[nH]1 | 2µM | u
COc1cccc(-c2cc(=O)c3cc(NC(=O)c4ccc(Cl)cc4)ccc3[nH]2)c1 | u | n
Oc1ccc2c(c1)[C@@]13CCCCC1[C@@H](C2)N(CC1CCC1)CC3 (stereo partly specified) | 10µM | u
O[C@H]1C[C@H](c2ccccc2)N(Cc2cccs2)C[C@H]1n1cc(C2CC2)nn1 | u | n
Cc1nc(-c2ccccc2)n2nc(NCCCN3CCOCC3)ncc12 | n | x
C=CC[C@@H]1C=C[C@H](ON=C(C)CCN2CCCc3nc(C)c(C)cc32)[C@H](CO)O1 | n[8.59 µM] | n[8.59 µM]
CCOC(=O)[C@]12C[C@@H]3OCCN(C(=O)N[C@@H]1c1ccccc1)[C@@H]32 | n[8.59 µM] | n[8.59 µM]
COc1ccc([C@]23Cc4c(ccc5ccccc45)[C@H](O2)c2c(cc(-c4ccccc4)oc2=O)O3)cc1 | n[8.59 µM] | n[8.59 µM]
CCN(CCO)CCCC(C)Nc1ccnc2cc(Cl)ccc12 (stereo unspecified) | 1.3µM | n
C=C[C@H](CCCCCC)[C@@H]1C[C@H](CCCCCCCCCCC)O[P@](=O)(OC)O1 | n | x
COCCN1C(=O)NC(c2ccc(Br)cc2)C(C(=O)OC)=C1C (stereo unspecified) | n[8.59 µM] | n[8.59 µM]
C[C@@]12CCC=C[C@H]1[C@H](c1ccccc1Br)N(Cc1ccccc1)C2=O | 20µM | n
CCCCCCCCCC(=O)O | n | n
CC1CC[C@@]2(OC1)OC1CC3C4CC[C@H]5CC(O)CC[C@@]5(C)C4CC[C@]3(C)C1C2C (stereo partly specified) | n | n
CC[N+]1(C)[C@@H]2CC[C@H]1CC(OC(=O)[C@H]1CC[C@@](C(=O)OC3C[C@H]4CC[C@@H](C3)[N+]4(C)CC)(c3ccccc3)c3ccccc31)C2 (stereo partly specified) | n | n
SMILES | MARV entry inh | LASV entry inh
C=C(C)CCN1C(=O)NC(c2ccccc2)C(C(C)=O)=C1C (stereo unspecified) | n[8.59 µM] | n[8.59 µM]
CNCCNS(=O)(=O)c1cccc2cnccc12 | n | n
CCOC(=O)[C@@]1([C@@H](NC(=O)OC)c2ccco2)CCCC1=O | n[8.59 µM] | n[8.59 µM]
COc1cc2ncnc(Nc3ccc(Cl)cc3F)c2cc1OC | n | n
CN(C)Cc1ccccc1-c1ccc2ncnc(NCc3ccccc3)c2c1 | u | n
COC(=O)C1=C(C(=O)OC)[C@@H]2Nc3ccccc3[C@@]23C[C@@H](C(=O)OC)N(C(=O)Nc2ccc(C(F)(F)F)cc2)C3=N1 | n[8.59 µM] | n[8.59 µM]
C[C@@H]1[C@H](O)[C@@H](C)/C=C/C=C\C=C\C=C\C=C\C=C\C=C\[C@H](O[C@@H]2O[C@H](C)[C@@H](O)[C@H](N)[C@@H]2O)C[C@@H]2O[C@](O)(C[C@@H](O)C[C@@H](O)[C@H](O)CC[C@@H](O)C[C@@H](O)CC(=O)O[C@H]1C)C[C@H](O)[C@H]2C(=O)O (stereo in doubt) | n | n
C[C@H]1CN(C2CCCCC2)C(=O)[C@H]1CC(=O)Nc1ccccc1 | n | n
CC(CCC(=O)OC[C@H]1O[C@H](C#Cc2ccccc2)C=C[C@H]1Oc1ccc(C)cc1)=NO[C@H](C)c1cn([C@H](CO)Cc2ccccc2)nn1 | n[8.59 µM] | x
Cc1cc(C(=O)NCc2nnc3n2CCN(Cc2ccc(C)c(C)c2)CC3)c(C)o1 | n | n
O=[N+]([O-])c1ccc2c(c1)S(=O)(=O)C=C2 | 6.3µM | 11µM
COc1ccc(C(CCN2CCOCC2)c2c(OC)cc(OC)c3c(-c4ccccc4)cc(=O)oc23)cc1 (stereo unspecified) | 22µM | u
C(=Cc1nc(-c2ccccc2)oc1Nc1ccc2ccccc2c1)c1ccccc1 | n[8.59 µM] | n[8.59 µM]
COc1ccc(C=C2c3ccccc3C(=O)c3ccccc32)cc1O | 1µM | u
C[C@H]1O[C@@H](O[C@H]2[C@@H](O)C[C@H](O[C@H]3[C@@H](O)C[C@H](O[C@H]4CC[C@]5(C)C6CC[C@]7(C)[C@@H](C8=CC(=O)OC8)CC[C@]7(O)C6CC[C@@H]5C4)O[C@@H]3C)O[C@@H]2C)C[C@H](O)[C@@H]1O (stereo partly specified) | u | 0.0025µM
CN(C)CCCN1c2ccccc2CCc2ccc(Cl)cc21 | 8.9µM | 11µM!
O=S1(=O)CC(N2CC=CC2)CN1Cc1cn(Cc2ccc(C(F)(F)F)cc2)nn1 (stereo unspecified) | n | n
Cc1cc(C)c2c(c1)CO[C@H]([C@H](O)CO)[C@H]2C=Cc1ccccc1 | u | n[8.59 µM]
COc1ccc(O[C@H]2C=C[C@@H](c3ccccc3)O[C@H]2CON=C(C)CCN2CCCc3nc(C)c(C)cc32)cc1 | u | n[8.59 µM]
COCC1=C(C(=O)OC)C(c2ccccc2)N(C(C)=O)C(=O)N1 (stereo unspecified) | n[8.59 µM] | n[8.59 µM]
O=C1C=C2C=C[C@@H]3C[C@@]2(O1)[C@H]1CCCCN31 | 14µM | u
CCC12C=C(C=Cc3ccccc3)C(CC)(C1)C(c1ccccc1)CC2=O (stereo unspecified) | n[8.59 µM] | n[8.59 µM]
CN1CC(CNC(=O)OCc2ccccc2)CC2c3cccc4c3c(cn4C)CC21 (stereo unspecified) | 10µM | u
C#CCCCON=C1C[C@@H](O)[C@H](O)[C@H]2[C@@H]3C(=O)N(Cc4ccccc4)C(=O)[C@@H]3CC[C@H]12 | n[8.59 µM] | n[8.59 µM]
C#CCCCON=C1C[C@@H](O)[C@H](O)[C@H]2[C@@H]3C(=O)N(c4ccc(F)cc4F)C(=O)[C@@H]3CC[C@H]12 | n[8.59 µM] | n[8.59 µM]
SMILES | MARV entry inh | LASV entry inh
CN1C[C@H](C(=O)N[C@]2(C)O[C@@]3(O)[C@@H]4CCCN4C(=O)[C@H](Cc4ccccc4)N3C2=O)C=C2c3cccc4[nH]cc(c34)C[C@H]21 | n | n
CCN[C@H](C)Cc1cccc(C(F)(F)F)c1 | n | n
CC(C)C1C(=O)N(Cc2cn(CCC3OCCCO3)nn2)CCS(=O)(=O)N1Cc1ccc(-c2ccccc2)cc1 (stereo unspecified) | n | x
Nc1c(S(=O)(=O)O)cc(Nc2cccc3ccccc23)c2c1C(=O)c1ccccc1C2=O | n | n
CC(C)=CCCC1(C)C=Cc2c(O)c3c(c(CC=C(C)C)c2O1)OC12C(=CCCC1C(C)(C)O[C@@]2(C/C=C(\C)C(=O)O)C(=O)O)C3=O (stereo partly specified) | n | n
COC(=O)CC1C2(C)CC34OC5(C)O[C@@]6(C7/C(=C(/OC)C(C)C)C(=O)OC(c8ccoc8)[C@@]7(C)C(OC(=O)C(C)C)C(OC)[C@]6(O5)[C@@]13C)C(OC)[C@]4(OC)C2OC(C)=O (stereo partly specified) | 7.1µM | u
C=CCCN(Cc1ccc(C)cc1)S(=O)(=O)C=C | n | n
CC1=CC[C@@H](COc2ccccc2)O[C@@]2(C1)C(=O)N(Cc1ccc(F)cc1)c1cccc(Br)c12 | n[8.59 µM] | n[8.59 µM]
Cc1cc(I)ccc1Nc1c(C(=O)NOCC2CC2)cc(F)c(F)c1F | 11µM | u
